High-throughput results as filed in PubChem BioAssay.
This is a sample that favours compounds with a hit; in the whole collection about 3.4% have one here.
Mcl1 Bid PPI: Mcl-1/Bid binding inhibitors, primary screen, biochemical, TR-FRET, 1536-well; 220,000 compounds, 0.97% hits; AID 1021, 2008; inhibition, % at 21.7 µM; TR-FRET Mcl-1/Bid-Dy647 peptide binding;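 active = compounds that cut the binding signal by more than half at the single screening dose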;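 also: His-tagged Mcl-1 with europium anti-His antibody binding Bid BH3 peptide; 0% = Mcl-1 plus peptide wells and 100% = peptide-only wells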
NCF1 inh: p47phox/p22phox peptide binding inhibitors, primary screen, biochemical, uHTS, NADPH oxidase regulatory subunit | Neutrophil cytosol factor 1 (Homo sapiens), P14598 | fluorescence polarization, 2 h | inhibition, % at 24.7 µM | 220,000 compounds, 0.53% hits;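 active = inhibition above about 30%, limit read from the data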;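 also: 0% = p47phox with labelled peptide and 100% = labelled peptide alone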
Target sequence (P14598 whole entry, looked up): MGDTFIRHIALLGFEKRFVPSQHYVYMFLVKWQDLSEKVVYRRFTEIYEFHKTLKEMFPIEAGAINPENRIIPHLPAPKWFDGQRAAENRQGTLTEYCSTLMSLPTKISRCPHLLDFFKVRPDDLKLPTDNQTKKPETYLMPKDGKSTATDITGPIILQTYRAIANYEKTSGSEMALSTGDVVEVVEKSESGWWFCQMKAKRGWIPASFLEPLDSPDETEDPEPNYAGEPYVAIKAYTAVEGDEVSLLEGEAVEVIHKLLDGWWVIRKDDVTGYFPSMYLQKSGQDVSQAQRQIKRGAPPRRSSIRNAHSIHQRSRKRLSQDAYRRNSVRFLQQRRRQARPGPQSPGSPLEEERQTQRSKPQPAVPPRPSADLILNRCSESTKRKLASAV
Calpain2 inh: inhibitors of pig calpain II, primary screen, biochemical, fluorogenic peptide substrate, 1536-well. purified calpain II, 30 min. 220,000 compounds, 0.37% hits. AID 1236, 2008. inhibition, % at 16 µM;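 active = inhibition above about 50%, limit read from the data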
Mcl1 Noxa PPI: Mcl-1/Noxa binding inhibitors, primary screen, biochemical, TR-FRET, 1536-well | Induced myeloid leukemia cell differentiation protein Mcl-1 (Homo sapiens), Q07820 | TR-FRET Mcl-1/Noxa peptide binding, 2 h | inhibition, % at 21.7 µM | 220,000 compounds, 1.5% hits;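 active = compounds that cut the protein-peptide binding signal by more than 50% relative to plate controls in a single-dose test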;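 also: His-tagged Mcl-1 with rhodamine Noxa BH3 peptide and terbium anti-His antibody; 0% = Mcl-1 plus Noxa peptide wells and 100% = peptide-only wells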
Mcl-1 Bim block: inhibitors of Bim peptide binding to Mcl-1, primary screen, biochemical, bead-based flow cytometry, multiplex; inhibition, % at 10 µM; Induced myeloid leukemia cell differentiation protein Mcl-1 (Homo sapiens), Q07820; 190,000 compounds, 0.1% hits; AID 1009, 2008; Bim peptide-Mcl-1 binding; in the data active = inhibition above about 40%;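 also: 0% = no compound tracer wells and 100% = peptide blocker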
14-3-3 Bad inh: inhibitors of 14-3-3 zeta/Bad binding, primary screen, biochemical, TR-FRET, bovine 14-3-3 zeta. inhibition, % at 21.7 µM. 220,000 compounds, 0.71% hits. 14-3-3 protein zeta/delta (Bos taurus), P63103. TR-FRET 14-3-3zeta/Dy647-pBad peptide displacement, 1 h;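 active = inhibition above about 70%, limit read from the data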;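 also: 0% = full 14-3-3 plus peptide FRET controls and 100% = background without 14-3-3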
* hit, by the source's call; . = not tested or not shown; [ ] = remark or other dose.

SMILES	Mcl1 Bid PPI	NCF1 inh	Calpain2 inh	Mcl1 Noxa PPI	Mcl-1 Bim block	14-3-3 Bad inh
Nc1scc2c(C(=O)N/N=C/c3ccc(Cl)cc3)nn(-c3ccccc3)c(=O)c12	4	-12	-133	94*	1	-3
CN(C)c1ccc(CNCCC2(O)CCOC(C)(C)C2)cc1 (stereo unspecified)	-47	0	6	2	2	75*
Cc1nnc(Sc2cc(C(=O)NC3CC3)c3ccccc3n2)s1	99*	3	-20	0	.	0
CCCCOC(=O)C1=C(C)NC(=O)NC1c1ccc([N+](=O)[O-])s1 (stereo unspecified)	0	-8	-5	28	-1	6
COc1ccc(NC(=O)CCS(=O)(=O)c2cccc3nonc23)c(OC)c1	-5	80*	-41	6	-1	-2
Fc1ccc(N2Cc3ccsc3C=N2)cc1	-31	-8	-11	7	0	-10
CSc1ccc(/C=C(\C(=O)O)c2ccc(S(=O)(=O)N3CCCCC3)s2)cc1	1	-8	-15	14	8	6
CC(NC(=O)Cn1cnc2c1c(=O)n(C)c(=O)n2C)c1ccccc1 (stereo unspecified)	94*	0	-5	20	1	-11
CCOc1ccc(NC(=S)NNc2ccnc3cc(Cl)ccc23)cc1	-42	-19	-70	29	-12	-6
COc1ccc(CNC(=O)C2(C)Cc3ccccc3C(=O)O2)cc1 (stereo unspecified)	-24	-1	-2	12	2	-5
CCOC(=O)c1cccc(NC(=O)CCNS(=O)(=O)c2ccc3c(c2)CCN3C(=O)CC)c1	70*	1	-29	21	-4	3
CCc1c(C)[nH]c2ccc(OC)cc2c1=S	-2	2	-66	74*	-5	-6
Cc1nc(Nc2ccc(O)cc2)c2c3c(sc2n1)CCCC3	-13	-12	2	20	.	2
S=c1[nH]c2cc(-c3ccccc3)ccc2o1	-178	-14	-20	10	.	-6
O=C(Nc1ccc(-c2cc3ccccc3oc2=O)c(Cl)c1)c1cccnc1	-12	-20	-52	-92	-3	59
COC(=O)CCc1nc2cc(Cl)ccc2n(Cc2ccccc2)c1=O	-25	-7	-20	-21	4	2
Cc1c(NC(=O)C(C)OC(=O)CCC2CCCC2)c(=O)n(-c2ccccc2)n1C (stereo unspecified)	-10	-9	-12	8	-5	-2
CCC/C(C)=N/NC(=O)c1ccccc1O	-31	-5	-70	23	0	-9
N#CC1=C(N)NC(SCc2ccc(F)cc2)=C(C#N)C12CCCCC2	-15	-20	66*	10	0	-7
Cc1ccc(C2=NOC3(CC(=O)N(c4ccc(C)cc4)C3=O)C2)cc1 (stereo unspecified)	-31	-24	-16	-5	.	5
O=C(CN1CCN(C2CCCCC2)CC1)NCCC1=CCCCC1	51*	-5	-10	33	3	57
CCOC(=O)c1ccc(Nc2nc(-c3cccnc3)nc3ccccc23)cc1	46	-22	6	35	0	75*[fluorescence artefact?]
CC1CCN(CCCn2c(=S)[nH]c3c(sc4ccccc43)c2=O)CC1	-80	-7	6	59*	-3	-11
NCC(c1ccccc1)c1c[nH]c2ccccc12 (stereo unspecified)	-34	-14	3	7	47*	-10
Cn1c(=O)oc2cc(S(=O)(=O)N3CCOCC3)ccc21	8	-1	16	4	-3	-6
SMILES	Mcl1 Bid PPI	NCF1 inh	Calpain2 inh	Mcl1 Noxa PPI	Mcl-1 Bim block	14-3-3 Bad inh
CC(C)CCOc1ccc(/C=C2\CCn3c2nc2cc(C(=O)O)ccc2c3=O)cc1	-22	-7	-70	78*	0	41
CCOC(=O)C1CCCN(c2ccc(NC(=O)c3snc4c(=O)[nH]c(C)nc34)cc2)C1 (stereo unspecified)	2	-4	-17	84*	0	1
Cc1cc(C)nc(NS(=O)(=O)c2ccc(NC(=O)CN3C(=O)S/C(=C\c4ccccc4)C3=O)cc2)n1	-2	-23	-75	34	-2	-17
CC1=Nc2ccccc2N=C(NC(=O)CN2CCN(c3ccccc3)CC2)C1c1ccccc1 (stereo unspecified)	-12	6	57*	12	0	-4
COC(=O)c1cc2c(C)[nH]c(C)c2cc(C(=O)OC)c1=O	-84	-3	15	38	1	0
O=C(COC(=O)c1ccc(NS(=O)(=O)c2cccs2)cc1)NCc1ccco1	-22	-13	-32	107*	.	36
COc1ccc(C(Nc2ccccn2)c2oc(CO)cc(=O)c2O)cc1 (stereo unspecified)	43	12	-2	65*	-5	4
CN(C)c1ccc(/C=N/n2c(-c3cccnc3)n[nH]c2=S)cc1	-17	-16	12	56*	-1	-4
CCOC(=O)c1nn(-c2ccccc2)c(=O)c2c(N)scc12	-18	-20	4	22	-1	-5
NC(=O)C1CCN(C2=C(NS(=O)(=O)c3ccccc3)C(=O)c3ccccc3C2=O)CC1	-19	0	2	-1	.	2
CN(C)S(=O)(=O)N1CCN(c2ccccc2)CC1	-29	10	-5	15	-5	9
CCOc1cc(/C=N/N=C(N)N)ccc1OCc1ccc(Cl)cc1	-17	77*	25	15	5	61
C=CCSc1nc2c(c(=O)[nH]c(=O)n2C)n1C/C=C(/C)Cl	-1	-12	1	58*	-4	-6
O=C1OCc2cc(NC(=O)C3CCCCC3)ccc21	-14	-8	52*	-9	0	-3
COc1cccc(/C=C/C(=O)OCC(=O)Nc2cccc(S(=O)(=O)N(C)C)c2)c1	-30	-18	2	17	0	95*
Cc1ccc(OCC(O)Cn2nc(C)cc2C)cc1 (stereo unspecified)	5	-32	21	13	1	13
CC(C)(C)c1ccc(C(=O)Nc2ccc(Oc3cccnc3)nc2)cc1	-16	8	41	16	.	1
CC1CCC2(CC1)NC(=O)N(CC(=O)Nc1ccc3c(c1)OCCO3)C2=O (stereo unspecified)	-4	-10	7	-8	-2	0
O=C(c1ccccc1)c1ccc(OCCCCN2CCCCC2)cc1	43	-1	10	21	0	74*
